Screening results from PubChem.
This is a sample that favours compounds with a hit; in the whole collection about 6% have one here.
D3 antag: D3 dopamine receptor (human) antagonism; 2.5% of 360,000 active; P35462; max response, negative = inhibition, %; D3R cells, DiscoveRx beta-arrestin luminescence, antagonist mode; active compounds read low; in the data active = max response below about -50%; inconclusive = no clear call, values can overlap the other calls; note: % is set by controls: 0 for no effect and ±100 for the full control effect
Target sequence (P35462 whole entry, looked up): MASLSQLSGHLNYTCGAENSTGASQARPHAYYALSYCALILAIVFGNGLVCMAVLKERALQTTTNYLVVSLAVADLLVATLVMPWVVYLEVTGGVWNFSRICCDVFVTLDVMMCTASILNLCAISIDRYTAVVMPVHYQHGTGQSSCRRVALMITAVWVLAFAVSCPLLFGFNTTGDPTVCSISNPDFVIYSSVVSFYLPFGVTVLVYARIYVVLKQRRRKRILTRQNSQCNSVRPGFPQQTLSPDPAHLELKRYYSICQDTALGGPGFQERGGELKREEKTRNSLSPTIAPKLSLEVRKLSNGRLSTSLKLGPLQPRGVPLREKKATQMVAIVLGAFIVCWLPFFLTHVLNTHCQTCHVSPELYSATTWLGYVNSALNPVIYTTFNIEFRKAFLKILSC
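Cells plated overnight at 1500 cells/well, then exposed to library compounds with dopamine controls for 90 minutes at 37 degrees C. DiscoveRx reagent added for 30–60 minutes at room temperature; luminescence read, quantitative HTS format.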
D1 potentiator: enhances dopamine response at the human D1 receptor; HEK293 TREx D1 cells, calcium flux, dopamine EC20 potentiation; 0.036% of 360,000 active; potentiation, % at 10 µM; in the data active = potentiation above about 30%; note: 0% is about no effect
D1 antag: blocks dopamine activation of the human D1 receptor. P21728. 3.2% of 360,000 active. AID 504652. activity change, negative = inhibition, % at 10 µM. HEK293 TREx D1 cells, calcium flux, dopamine EC80; active compounds read low; in the data active = activity change below about -30%; note: % is set by controls: 0 for no effect and ±100 for the full control effect
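Inducible Hek293 Trex D1 cells (tetracycline, overnight, 30 C). Calcium dye 30–90 min RT. Antagonist mode: EC80 dopamine added after 180 s compound read.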
D3 ag: agonists of human D3 dopamine receptor; P35462; D3R DiscoveRx beta-arrestin cells, luminescence, 90 min; AID 652048; max activation, %; 0.58% of 410,000 active; in the data active = max activation above about 30%; note: 0% is about no effect
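Cells at 1500/well, incubated overnight, then treated with pinned compounds (dopamine as control) for 90 min at 37 degrees C. DiscoveRx reagent added for 30 - 60 minutes at room temperature; luminescence read.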
D1 agonist: agonists of human D1 dopamine receptor; P21728; HEK293 T-REx D1 cells, calcium flux, agonist mode; activation, % at 2 µM; 1% of 360,000 active; AID 504660; in the data active = activation above about 30%; note: 0% is about no effect
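Agonism was scored from calcium flux recorded over 180 s (1 read/s) after pintool compound addition, following a 10-cycle baseline. Cells were inducible force-coupled HEK293 TREx D1, plated overnight at 30 C and loaded with no-wash calcium dye.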
* = called active by the depositor.

Results for Cc1ccc(C)c(NC2=NC3(CCCCC3)N=C(N)N2)c1 ?
D3 antag: -27.7; D1 potentiator: -11.8; D1 antag: -4.7; D3 ag: -21.4; D1 agonist: -3.5

Results for Cc1ccc(OCc2cc(C(=O)NCc3ccc(OC(F)(F)F)cc3)no2)cn1 ?
D3 antag: 1.6; D1 potentiator: 1.5; D1 antag: -27.1; D3 ag: 8.1; D1 agonist: 51.5*

Results for Cc1cccc(/C=N/NC(=O)C2CCCNC2=O)c1 (centres undefined) ?
D3 antag: 2.1; D1 potentiator: -4.3; D1 antag: -84.5*; D3 ag: 7.6; D1 agonist: 2.4

What do the screens show for `Cc1nnc(NC(=O)c2ccc(S(=O)(=O)N3CC(C)OC(C)C3)cc2)o1` (centres undefined)?
D3 antag: 6.2; D1 potentiator: 6.3; D1 antag: -25.0; D3 ag: -3.2; D1 agonist: 4.4

How did Clc1ccc(NCc2cccnc2)cc1 do in these assays?
D3 antag: -6.6; D1 potentiator: -6.5; D1 antag: -10.4; D3 ag: -7.7; D1 agonist: 2.7

How did C=C[C@@H]1c2cc(C)ccc2N(S(=O)(=O)c2ccc(C)cc2)[C@H](c2ccc(OC(C)=O)cc2)C1(C#N)C#N do in these assays?
D3 antag: inconclusive; D1 potentiator: -0.3; D3 ag: -27.1; D1 agonist: 39.6*

What do the screens show for `COc1cc(NC(C)=O)c2ncccc2c1[N+](=O)[O-]`?
D3 antag: 11.1; D1 potentiator: -2.1; D1 antag: -0.9; D3 ag: -1.3; D1 agonist: 1.5

How did Cc1ccc(CNC(=O)c2ccc(N3CCc4ccccc43)c([N+](=O)[O-])c2)cc1 do in these assays?
D3 antag: inconclusive; D1 potentiator: -1.5; D1 antag: -10.0; D3 ag: -25.2; D1 agonist: 0.7

Results for COc1ccc(CN2CCC(C)(Oc3ccc4c(c3)OCO4)C2)c2ccccc12 (centres undefined) ?
D3 antag: 0.0; D3 ag: -7.1

How did CC(C)(C)C1CC=C2C(C#N)=C(N)C(C#N)(C#N)C(c3cccs3)C2C1 (centres undefined) do in these assays?
D1 potentiator: 10.8; D1 antag: -5.7; D1 agonist: 2.4

How did CC(=O)NC(c1ccccc1)c1c(O)ccc2ccccc12 (centres undefined) do in these assays?
D3 antag: -7.0; D1 potentiator: -5.3; D1 antag: 12.2; D3 ag: 34.3*; D1 agonist: 3.6

What do the screens show for `CCCCn1c(SCC(=O)N2CCN(c3ccccc3)CC2)nc2ccsc2c1=O`?
D3 antag: 0.0; D1 potentiator: -2.5; D1 antag: -14.8; D3 ag: 35.4*; D1 agonist: 5.0

How did Cc1ccc(Cl)cc1N1CCN(S(=O)(=O)c2ccc3[nH]c(=O)ccc3c2)CC1 do in these assays?
D3 antag: 23.6; D1 potentiator: -15.2; D1 antag: -89.2*; D3 ag: 1.5; D1 agonist: 0.8

Results for CCCc1cc(C(=O)NNC(=S)NCC2CCCO2)cs1 (centres undefined) ?
D3 antag: 6.8; D1 potentiator: 0.7; D1 antag: -0.1; D3 ag: -13.2; D1 agonist: 3.5

What do the screens show for `COc1ccc(OC)c(NC(=O)c2cc3c(=O)n4cccc(C)c4nc3n2C)c1`?
D1 potentiator: 1.8; D1 antag: -13.7; D3 ag: 3.2; D1 agonist: 4.1

What do the screens show for `COc1cccc(-c2nc(SCC(=O)NC3CCCC3)c(-c3ccc(F)cc3)[nH]2)c1`?
D1 potentiator: -1.4; D1 antag: -7.2; D3 ag: -21.4; D1 agonist: 0.0

What do the screens show for `CN1CCCN(C2C3CC4CC(C3)CC2C4)CC1` (centres undefined)?
D3 antag: -91.7*; D1 potentiator: -1.1; D1 antag: 2.0; D3 ag: -4.0; D1 agonist: 6.1

How did CC1CCCN(CC(O)COc2ccc(Cl)cc2)C1 (centres undefined) do in these assays?
D3 antag: -58.4*; D1 potentiator: -0.7; D1 antag: 10.5; D3 ag: -33.9; D1 agonist: 7.4

Results for CCOC(=O)N(C)c1c(CC)nc2c(OCCC3CCCCC3)cccn12 ?
D3 antag: inconclusive; D3 ag: -24.0

What do the screens show for `CC(C)Oc1ccc(CNC(=O)c2ccc3nc(Cc4ccccc4)oc3c2)cc1`?
D1 potentiator: -1.2; D1 antag: -1.0; D3 ag: 5.6; D1 agonist: 33.3*

What do the screens show for `CC1CCN(CC(=O)N2CCc3ccccc32)CC1`?
D3 antag: -57.6*; D1 potentiator: 2.2; D1 antag: 3.6; D3 ag: 0.4; D1 agonist: -0.1

How did C[C@@H]1CN=C2N(CCNC(=O)CCC3CCCCC3)[C@H](Cc3ccc(O)cc3)CN21 do in these assays?
D3 antag: inconclusive; D1 potentiator: -0.2; D1 antag: 15.4; D3 ag: -37.7; D1 agonist: -0.4

Results for Cc1cccc(NC(=O)c2sc3nc(-c4ccccc4)cn3c2C)c1C ?
D1 potentiator: -2.3; D1 antag: 5.5; D3 ag: -9.6; D1 agonist: 5.9

Results for Cn1c(=O)c2c(-c3ccccc3)n3c(c2n(C)c1=O)C(c1cccc([N+](=O)[O-])c1)Nc1ccccc1-3 (centres undefined) ?
D1 potentiator: -2.8; D1 antag: -9.1; D3 ag: 2.0; D1 agonist: 3.4

What do the screens show for `CCOc1ccc2nc(NC(=O)C(CC)Sc3nc(C)cc(=O)[nH]3)sc2c1` (centres undefined)?
D3 antag: 19.0; D1 potentiator: -3.8; D1 antag: -42.2*; D3 ag: -8.9; D1 agonist: 0.2

How did COCCn1c(CNC(=O)c2cc(OC)c(OC)c(OC)c2)nc2cccnc21 do in these assays?
D1 potentiator: -3.9; D1 antag: -7.4; D3 ag: -6.5; D1 agonist: 1.9

Results for CCOC(=O)[C@@H](N)CS ?
D3 ag: -28.8

What do the screens show for `CC(C)N(CCNCC(O)COc1ccc(C(C)(C)c2ccccc2)cc1)C(C)C` (centres undefined)?
D3 antag: -0.6; D1 potentiator: -3.5; D1 antag: -18.2; D3 ag: 18.4; D1 agonist: 62.6*
